Test results: PubChem BioAssay
Records with an inconclusive call do not appear. The source made the active and inactive calls.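 How the source made its calls, unless noted: active means normalized viability below 100% at a tested concentration; inactive means the rest.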

Assays:
[1] = growth inhibition of DIPG glioma cells, dose response, cell-based, SU-DIPG-XVII, MIPE5.0, CellTiter-Glo, qHTS (AID 1347060; cut-off not given, nearly all actives have AC50 up to about 26 µM;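 on AC50: cells exposed to compound for 48 hours before viability readout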); conditions: SU-DIPG-XVII viability, CellTiter-Glo ATP luminescence
[2] = growth inhibition of DIPG glioma cells, dose response, cell-based, JHH-DIPG-1, MIPE4.0, CellTiter-Glo, qHTS (AID 1347062; cut-off not given, nearly all actives have AC50 up to about 27 µM;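 further: cells exposed to compound for two days before readout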); conditions: JHH-DIPG-1 viability, CellTiter-Glo ATP luminescence
[3] = growth inhibition of DIPG glioma cells, dose response, cell-based, SU-DIPG-IV, MIPE4.0, CellTiter-Glo, qHTS (AID 1347063; cut-off not given, nearly all actives have AC50 up to about 30 µM;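 further: compound exposure lasted 48 hours before the viability readout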); conditions: SU-DIPG-IV viability, CellTiter-Glo ATP luminescence
[4] = growth inhibition of DIPG glioma cells, dose response, cell-based, SU-DIPG-XIII, MIPE5.0, CellTiter-Glo, qHTS (AID 1347064; cut-off not given, nearly all actives have AC50 up to about 23 µM;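 further: cells exposed to compound for 48 hours before the viability read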); conditions: SU-DIPG-XIII viability, CellTiter-Glo ATP luminescence
[5] = viability loss in pontine glioma line – cell-based, SU-DIPG-XXV, MIPE5.0, CellTiter-Glo, qHTS, dose response (AID 1347065; cut-off not given, nearly all actives have AC50 up to about 26 µM;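 further: cells exposed to compound for 48 hours before ATP readout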); conditions: CellTiter-Glo ATP luminescence
[6] = SU-DIPG-VI glioma cell viability, MIPE4.0 library, CellTiter-Glo luminescence, qHTS (AID 1347066; cut-off not given, nearly all actives have AC50 up to about 30 µM;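 further: cells exposed to compound for 48 hours before readout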); conditions: CellTiter-Glo ATP luminescence
[7] = JHH-DIPG-1 glioma cell viability, MIPE5.0 library, CellTiter-Glo luminescence, qHTS (AID 1347067; cut-off not given, nearly all actives have AC50 up to about 26 µM;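 further: cells exposed to compound for 48 hours before readout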); conditions: JHH-DIPG-1 glioma viability, CellTiter-Glo ATP luminescence
[8] = SU-DIPG-XXV glioma cell viability, MIPE5.0 library, qHTS (AID 1347068; cut-off not given, nearly all actives have IC50 up to about 30 µM;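 on IC50: cells exposed to compound for 48 hours before viability readout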)
[9] = sensitizers of A549 cells to miR-34 induction, primary screen, imaging, A549 dox-inducible miR-34, nuclei and caspase counts (AID 1347080;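 active means compounds whose cell count with miR-34 switched on is under 0.7 times the count with it off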); conditions: A549 miR-34 inducible, Hoechst nuclei count, 48 h
[10] = survival rescue of mitochondrial mutant cells in low glucose, primary screen, MELAS cybrids, Rieske KO mouse fibroblasts, CellTiter-Glo (AID 1508586;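 active means mean z-score across replicates of 1.96 or higher in either the MELAS or the Rieske mutant cell line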;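 further: z relative to plate mean and SD of compound and empty wells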)
[11] = growth inhibition of DIPG glioma cells, dose response, cell-based, SU-DIPG-XIII, MIPE4.0, CellTiter-Glo, qHTS (AID 1347061; cut-off not given, nearly all actives have AC50 up to about 37 µM;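 further: cells exposed to compound for 48 hours before readout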); conditions: SU-DIPG-XIII viability, CellTiter-Glo ATP luminescence
[12] = modifiers of HSF1 nuclear foci, imaging, Selleck Cancer Library (AID 1347162; in the data active means plate-normalised HSF1 focus index below about 0.46); conditions: human cells, at 10 µM; SSMD: measured here: HSF1 foci SSMD mean; cell count: measured here: cell number; plate-normalised HSF1 focus index: stronger effect = lower value
[13] = ovarian cancer cell viability with rucaparib, profiling panel, oncology-focused library, rucaparib conditional (AID 1508598); conditions: patient-derived ovarian cancer cells, CellTiter-Glo viability, 144 h, stronger effect = lower value
[14] = stronger effect = lower value, cell number ratio, induced over uninduced
[15] = measured here: relative caspase fold change +Dox/-Dox
[16] = measured here: total cells with miR-34 induction, stronger effect = lower value
[17] = measured here: total cells without miR-34 induction
[18] = MELAS cybrid survival, CellTiter-Glo 48 h, stronger effect = higher value
[19] = Rieske KO mouse fibroblast survival, CellTiter-Glo 72 h

## C[C@H](NC(=O)/C(C#N)=C/c1cccc(Br)n1)c1ccccc1
[1]
  AC50: 7.42 µM (active)
[2]
  AC50: 9.35 µM (active)
[3]
  AC50: 7.43 µM (active)
[4]
  AC50: 7.42 µM (active)
[5]
  AC50: 3.72 µM (active)
[6]
  AC50: 14.8 µM (active)
[7]
  AC50: 9.34 µM (active)

## C=CC(=O)Nc1ccc2ncnc(Nc3ccc(OCc4cccc(F)c4)c(Cl)c3)c2c1
[1]
  AC50: 5.25 µM (active)
[2]
  AC50: 23.5 µM (active)
[3]
  AC50: 1.32 µM (active)
[4]
  AC50: 11.8 µM (active)
[5]
  AC50: 6.61 µM (active)
[6]
  AC50: 4.69 µM (active)
[7]
  AC50: 8.33 µM (active)
[8]
  IC50: 14.8 µM (active)
[9]; [14]
  fold change: 0.764 (inactive)
[9]; [15]
  fold change: 2.08
[9]; [16]
  cell count: 4290
[9]; [17]
  cell count: 5610
[10]; [18]
  z-score: -0.263 (inactive)
[10]; [19]
  z-score: 0.764

## CCn1nnc2c(N3CCOCC3)nc(-c3ccc(NC(=O)Nc4ccc(C(=O)N5CCN(C)CC5)cc4)cc3)nc21
[1]
  AC50: 0.372 µM (active)
[2]
  AC50: 0.469 µM (active)
[3]
  AC50: 0.0148 µM (active)
[4]
  AC50: 0.742 µM (active)
[5]
  AC50: 0.372 µM (active)
[6]
  AC50: 0.166 µM (active)
[7]
  AC50: 0.934 µM (active)
[8]
  IC50: 0.742 µM (active)

## C=C1C(=O)OC2/C=C(/C)CC/C=C(/C)CCC12 (centres undefined)
[1]
  AC50: 20.9 µM (active)
[11]
  outcome: inactive
[5]
  AC50: 18.6 µM (active)
[7]
  AC50: 16.6 µM (active)

## CN1CCN(CCOc2cc(OC3CCOCC3)c3c(Nc4c(Cl)ccc5c4OCO5)ncnc3c2)CC1
[1]
  outcome: inactive
[11]
  outcome: inactive
[5]
  outcome: inactive
[7]
  outcome: inactive
[8]
  outcome: inactive
[9]; [14]
  fold change: 0.876 (inactive)
[9]; [15]
  fold change: 1
[9]; [16]
  cell count: 1170
[9]; [17]
  cell count: 1330
[12]
  SSMD: -0.947
  cell count: 7430
  plate-normalised HSF1 focus index: 0.94 (inactive)
[10]; [18]
  z-score: 0.931 (inactive)
[10]; [19]
  z-score: -0.384
[13]; at 0.000305 µM, OCI-C5x cells, with rucaparib 10 µM, 100% = cells with rucaparib alone
  viability: 98.7% (active)
[13]; at 0.000305 µM, OCI-C5x cells, without rucaparib
  viability: 98.5% (active)
[13]; at 0.000305 µM, OCI-P5x cells, with rucaparib 20 µM, 100% = cells with rucaparib alone
  viability: 98.8% (active)
[13]; at 0.000305 µM, OCI-P5x cells, without rucaparib
  viability: 104% (inactive)
[13]; at 0.00122 µM, OCI-C5x cells, with rucaparib 10 µM, 100% = cells with rucaparib alone
  viability: 107% (inactive)
[13]; at 0.00122 µM, OCI-C5x cells, without rucaparib
  viability: 98.2% (active)
[13]; at 0.00122 µM, OCI-P5x cells, with rucaparib 20 µM, 100% = cells with rucaparib alone
  viability: 102% (inactive)
[13]; at 0.00122 µM, OCI-P5x cells, without rucaparib
  viability: 90.6% (active)
[13]; at 0.00488 µM, OCI-C5x cells, with rucaparib 10 µM, 100% = cells with rucaparib alone
  viability: 97.5% (active)
[13]; at 0.00488 µM, OCI-C5x cells, without rucaparib
  viability: 94.4% (active)
[13]; at 0.00488 µM, OCI-P5x cells, with rucaparib 20 µM, 100% = cells with rucaparib alone
  viability: 102% (inactive)
[13]; at 0.00488 µM, OCI-P5x cells, without rucaparib
  viability: 91.3% (active)
[13]; at 0.0195 µM, OCI-C5x cells, with rucaparib 10 µM, 100% = cells with rucaparib alone
  viability: 107% (inactive)
[13]; at 0.0195 µM, OCI-C5x cells, without rucaparib
  viability: 94.6% (active)
[13]; at 0.0195 µM, OCI-P5x cells, with rucaparib 20 µM, 100% = cells with rucaparib alone
  viability: 96.6% (active)
[13]; at 0.0195 µM, OCI-P5x cells, without rucaparib
  viability: 89% (active)
[13]; at 0.0781 µM, OCI-C5x cells, with rucaparib 10 µM, 100% = cells with rucaparib alone
  viability: 105% (inactive)
[13]; at 0.0781 µM, OCI-C5x cells, without rucaparib
  viability: 94.2% (active)
[13]; at 0.0781 µM, OCI-P5x cells, with rucaparib 20 µM, 100% = cells with rucaparib alone
  viability: 82.4% (active)
[13]; at 0.0781 µM, OCI-P5x cells, without rucaparib
  viability: 83% (active)
[13]; at 0.313 µM, OCI-C5x cells, with rucaparib 10 µM, 100% = cells with rucaparib alone
  viability: 104% (inactive)
[13]; at 0.313 µM, OCI-C5x cells, without rucaparib
  viability: 95.8% (active)
[13]; at 0.313 µM, OCI-P5x cells, with rucaparib 20 µM, 100% = cells with rucaparib alone
  viability: 69% (active)
[13]; at 0.313 µM, OCI-P5x cells, without rucaparib
  viability: 72.2% (active)
[13]; at 1.25 µM, OCI-C5x cells, with rucaparib 10 µM, 100% = cells with rucaparib alone
  viability: 91.7% (active)
[13]; at 1.25 µM, OCI-C5x cells, without rucaparib
  viability: 87.9% (active)
[13]; at 1.25 µM, OCI-P5x cells, with rucaparib 20 µM, 100% = cells with rucaparib alone
  viability: 58.9% (active)
[13]; at 1.25 µM, OCI-P5x cells, without rucaparib
  viability: 64.4% (active)
[13]; at 5 µM, OCI-C5x cells, with rucaparib 10 µM, 100% = cells with rucaparib alone
  viability: 32.8% (active)
[13]; at 5 µM, OCI-C5x cells, without rucaparib
  viability: 53.2% (active)
[13]; at 5 µM, OCI-P5x cells, with rucaparib 20 µM, 100% = cells with rucaparib alone
  viability: 5.51% (active)
[13]; at 5 µM, OCI-P5x cells, without rucaparib
  viability: 52.2% (active)
